The panel holds about 83,000 compounds, 20% with a hit somewhere; the sample as a whole holds those more often.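 Note: values are percent growth. 100 is the growth of untreated cells, values between 100 and 0 indicate rising inhibition; between -100 and 0 indicates cell death.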 Values without a mark were called inactive. Activity calls are given as the source filed them. How the source made its calls: active means growth percent below 10; inactive means the rest.
Columns and labels:
Assay in all cases: NCI-60 one-dose screen, 48 h (100 = growth as untreated, 0 = no growth, -100 = all killed)
Conditions in all cases: 10 µM unless noted
NCI-H23 lung = test system: NCI-H23 lung
NCI-H226 lung = test system: NCI-H226 lung
NCI-H322M lung = test system: NCI-H322M lung
HOP-62 NSCLC = test system: HOP-62 NSCLC
NCI-H460 lung = test system: NCI-H460 lung
HOP-92 NSCLC = test system: HOP-92 NSCLC
NCI-H522 lung = test system: NCI-H522 lung
A549/ATCC NSCLC = test system: A549/ATCC NSCLC
786-0 renal = test system: 786-0 renal
COLO 205 colon = test system: COLO 205 colon

Structure (SMILES)	growth (NCI-H23 lung)	growth (NCI-H226 lung)	growth (NCI-H322M lung)	growth (HOP-62 NSCLC)	growth (NCI-H460 lung)	growth (HOP-92 NSCLC)	growth (NCI-H522 lung)	growth (A549/ATCC NSCLC)	growth (786-0 renal)	growth (COLO 205 colon)
COC(=O)c1ccccc1C(=O)c1c(C)cc(C)cc1C	94.7%	89.5%	101%	95.1%	105%	107%	87.5%	84.4%	104%	104%
COc1ccc(C)cc1NC(=O)SC(C)C	102% [100 µM]	89.6% [100 µM]	104% [100 µM]	97% [100 µM]	103% [100 µM]	103% [100 µM]	88.7% [100 µM]	104% [100 µM]	102% [100 µM]	132% [100 µM]
CN1CCCN(C(c2ccccc2)c2ccc(Cl)cc2)CC1 (stereo not given)	91.4%	93.9%	100%	94.2%	93%	60.4%	103%	107%	73.3%	103%
Oc1ccc2ccccc2c1CN1CCOCC1	104%	105%	112%	122%	115%	102%	110%	99.7%	109%	106%
CCOC(=O)C(COS(C)(=O)=O)(COS(C)(=O)=O)C(=O)OCC	99.5%	105%	101%	98.1%	109%	86%	96%	105%	108%	107%
CCOC(=O)CSCCC#N	95.3%	98.3%	101%	82.3%	106%	102%	96.3%	101%	93.5%	107%
Cc1nc(O)cc(=O)[nH]1	108%	111%	99.3%	112%	104%	76.3%	103%	109%	114%	115%
COC(CCCl)c1ccc(Cl)cc1 (stereo not given)	107%	101%	97.5%	114%	107%	121%	74.6%	95.4%	100%	111%
O=S(=O)(c1ccc(NC(=S)NCc2cccnc2)cc1)N1CCCCC1	87%	86.7%	91.4%	83.1%	63%	86.2%	19.1%	65.2%	93.8%	63%
O=C(Oc1ccccc1Cl)c1ccc(Cl)cc1Cl	101%	102%	107%	87.9%	102%	103%	98.8%	89.3%	95.9%	104%
O=C(CCl)Oc1ccc([N+](=O)[O-])cc1	108%	102%	106%	98.9%	107%	78.5%	107%	108%	108%	116%
Clc1cccc(Cl)c1C1CSc2ccccc2N=C1c1ccccc1 (stereo not given)	75.6%	82.7%	86.3%	84.6%	83.1%	75.4%	63.6%	73.8%	90.6%	102%
CSCCC(NC(=O)C(Cl)Cl)C(=O)O (stereo not given)	99%	88.5%	99.6%	77.9%	114%	85.2%	86.8%	80.5%	101%	99.7%
O=C(O)C1CSC(c2ccccc2)N1 (stereo not given)	95%	97%	98.8%	89.5%	98.5%	111%	79.4%	100%	112%	84.6%
O=[n+]1ccn([O-])c2ccccc21	96%	89.8%	104%	95%	102%	78.6%	118%	113%	103%	100%
O=S(=O)(OCCOS(=O)(=O)c1ccccc1)c1ccccc1	95%	87.6%	97.6%	94.9%	97.6%	99.5%	90.5%	93.3%	93.5%	112%
O=S(Cc1ccccc1)/C(=C/NC(=S)Nc1ccccc1)c1ccccc1 (stereo not given)	89.3%	101%	99.7%	94.9%	107%	101%	77%	95.9%	110%	101%
CCOC(=O)c1cc(C)[nH]c(=O)c1C#N	97.5%	101%	93.6%	97.3%	114%	104%	74.4%	98.5%	100%	114%
OCCOc1ccc(-c2cc(-c3ccccn3)nc(-c3ccccn3)c2)cc1	18.5%	0.498% (active)	9.08% (active)	4.56% (active)	0.477% (active)	-1.12% (active)	-18.8% (active)	4.79% (active)	1.56% (active)	0.364% (active)
COc1cc(CC#N)c([N+](=O)[O-])cc1OC	96%	105%	105%	113%	106%	99.8%	102%	102%	102%	110%
CN(C)c1ccc2nc3ccc(=[N+](C)C)cc-3oc2c1	9.83% (active)	33.2%	9.08% (active)	7.12% (active)	35.3%	55.9%	-37.4% (active)	30.7%	66.1%	-10.3% (active)
Cc1[nH]nc(C(N)=O)c1[N+](=O)[O-]	89.2%	87.6%	105%	77.5%	98.9%	84.1%	106%	101%	103%	102%
CN1CCCN(C(c2ccccc2)c2ccc(Br)cc2)CC1 (stereo not given)	87.1%	78.2%	39.7%	76.8%	82.5%	25.8%	90.8%	87.7%	79.1%	81.5%
CC1CCC(C)(C)c2ccccc21 (stereo not given)	97.2%	90%	98.9%	99.9%	109%	116%	93.6%	98.2%	101%	104%
CCOC(=O)CNC	101%	98.8%	96.9%	106%	106%	91.1%	123%	87.8%	101%	116%
CCOC(=O)/C(O)=C(\C=N\C(=S)Nc1ccc(Cl)c(Cl)c1)C(=O)OCC	87.3%	75.2%	106%	94.3%	106%	95.5%	71.4%	101%	115%	92.9%
CC(C)N1CC(=O)N2CSCC2C1=O (stereo not given)	111%	104%	115%	111%	108%	126%	102%	103%	107%	114%

From PubChem BioAssay (NCI)
